Myeloid diff MLP: promotes myeloid progenitor differentiation | calls only at 10 µM | 1% of 360,000 active | ER-HoxA9 myeloid progenitors, lysozyme-GFP differentiation, flow cytometry | AID 624256;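 active = normalized GFP-positive differentiation at or above the plate's own cutoff, the solvent-only control mean plus 3 SD; inconclusive = no clear call, values can overlap the other calls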;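 note: cells exposed to compound for four days before flow analysis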
TLR4-MyD88 BLA: TLR4-MyD88 interaction inhibition in cells | HeLa CL3-4 TLR4/MyD88 BLA complementation, FRET ratio | O00206+Q99836 | inhibition, % at 8.4 µM | 0.18% of 200,000 active; in the data active = inhibition above about 25%;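 note: 0% = vehicle and 100% = reference inhibitor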
NOD2 RIPK2 PPI: inhibitors of human NOD2-RIPK2 interaction; 0.38% of 360,000 active; O43353; CHO BLA complementation NOD2-RIPK2, CCF4 ratio; inhibition, % at 4.98 µM; in the data active = inhibition above about 21%;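 note: 0% = vehicle only and 100% = reference blocker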
TLR9-MyD88 block: TLR9-MyD88 interaction inhibition | Q9NR96+Q99836 | CHO BLA complementation TLR9-MyD88, CCF4 FRET ratio | inhibition, % at 4.98 µM | 0.21% of 340,000 active;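 active = inhibition above the mean over all tested compounds plus 3 SD, cut at about 21% in these data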;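 note: 0% = DMSO only wells and 100% = clavulanate BLA inhibitor control wells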
* marks the source's active call; other numbers are inactive results; i = inactive; ? = inconclusive; nt = no result given; + = active, no number. Most compounds without a hit are left out; they make up all but 1.5% or so of the library.

SMILES	Myeloid diff MLP	TLR4-MyD88 BLA	NOD2 RIPK2 PPI	TLR9-MyD88 block
O=C(Cn1ncc2c(=O)oc3ccccc3c21)N1CCCN(Cc2ccccc2F)C1	+	-1.5	-0.4	6.5
COc1ccc(CN2C(=NC(=O)C3CC3)SC3CS(=O)(=O)CC32)cc1OC (stereo not given)	+	nt	1.6	0.0
Cc1cc(C)n(Cc2ccc(C(=O)NN)o2)n1	+	nt	-9.1	-4.0
CCOC(=O)c1sc2nc3c(SCCC(=O)O)cc(C(=O)c4cc(OC)ccc4O)cn3c(=O)c2c1C	+	-13.3	-13.4	-5.6
C=CC[n+]1ccn(-c2nc3ccccc3nc2[N-]S(=O)(=O)c2cccs2)c1	+	nt	-3.8	2.1
CC(=O)Oc1ccc(C(=O)[C@H]2[C@H]3C(=O)N(c4ccc(C)cc4)C(=O)[C@H]3[C@@H]3C=CC=NN32)cc1	+	-5.3	-5.7	-6.9
C=CCNC(=S)Nc1ccccc1	i	-8.7	-9.3	1.9
O=C(Cc1ccc([N+](=O)[O-])cc1)N/N=C/c1ccc([N+](=O)[O-])o1	+	7.9	1.8	-1.8
O=C(NCC1CCCO1)c1ccccc1S(=O)(=O)c1ccc([N+](=O)[O-])cc1 (stereo not given)	+	-0.9	-1.9	-13.0
O=C1NC(c2ccccc2)=C(c2ccc3ccccc3n2)C(c2ccccc2)N1 (stereo not given)	i	7.0	5.4	-3.8
CCOC(=O)c1cc2nc(Nc3ccc(OC)cc3)sc2s1	+	-0.7	-9.7	5.2
CCN1CCN(C2=CC3=CC(=C(C#N)C#N)CCC3CC2)CC1 (stereo not given)	+	0.9	8.0	5.7
Cc1ccc(NC(=O)COc2ccc(N(C)C(=O)C(C)(C)C)cc2)cc1S(=O)(=O)N1CCCCC1	i	nt	4.4	0.3
CC(=O)OC[C@@H]1CN(Cc2ccccc2)C[C@H](n2cnc3c(N4CCN(c5ccccc5)CC4)ncnc32)O1	i	nt	-4.1	nt
CCOc1ncccc1C(=O)NC(C)CCc1ccccc1 (stereo not given)	+	nt	-2.0	0.3
Cn1c(Cc2ccccc2)nnc1SCC(=O)Nc1ccccc1	i	-22.8	-10.4	1.3
COc1ccccc1[C@H]1C(c2cccc(C)c2)=NN(c2ccccc2)[C@@H]1CO	+	nt	-11.1	-7.8
Nc1nc(N)c2c(ccc3c2ccn3Cc2cccc([N+](=O)[O-])c2)n1	+	nt	-1.4	nt
Cc1cccc(C)c1NC(=O)C(C1CC1)n1c(-c2ccc(-c3ccccc3)cc2)nc2ccccc21 (stereo not given)	i	nt	3.6	nt
O=C(Cn1cc2c(n1)CCCC2)NC1CCCCCC1	i	-3.0	-8.9	-8.9
CCCC(=O)C1=C(O)C(C(=O)OC)C(C)(C)CC1=NCc1ccccc1 (stereo not given)	i	nt	-1.9	-7.5
COc1cccc(-c2cnc(C(O)c3ccc(Cl)cc3C)[nH]2)c1 (stereo not given)	i	nt	15.5	nt
CCOC(=O)c1cc2c(ccn2C)n1CC(=O)N(Cc1ccccc1)c1ccccc1	+	11.3	-6.4	9.7
Nc1nc(N)c2cc([N+](=O)[O-])ccc2n1	i	nt	-6.8	5.3
CSc1nsc(/C=C/Nc2ccc(C)cc2)c1C#N	+	-0.7	-7.3	5.8
SMILES	Myeloid diff MLP	TLR4-MyD88 BLA	NOD2 RIPK2 PPI	TLR9-MyD88 block
O=C(NCCN1CCCCC1)c1cccc2c1C(=O)c1ccc(N3CCCC3)cc1S2(=O)=O	+	nt	7.3	1.0
O=C(Nc1cccc(S(=O)(=O)N2CCCCC2)c1)C1CCCC1	i	nt	6.3	-4.5
CC1=Nc2ccccc2/C1=C\c1nc(-c2ccc(C(F)(F)F)cc2)oc1O	+	2.1	-5.3	4.5
O=C(NCC(=O)N(c1cccnc1)C(C(=O)NC1CCCCC1)c1cccnc1)c1ccco1 (stereo not given)	i	3.2	3.4	-5.8
CC1CCC(NC(=O)CCS(=O)(=O)c2ccc3c(c2)CCN3C(=O)C2CC2)CC1 (stereo not given)	+	nt	-1.9	-3.3
CN1OC[C@@H]2CN(C(=S)NCCc3ccccc3)[C@H](c3ccc(-n4ccnc4)cc3)C[C@@H]21	i	nt	-0.7	nt
Cc1ccc(-c2nc(SCC(=O)NCC3CCCO3)c(-c3ccccc3)[nH]2)cc1 (stereo not given)	+	0.3	-5.1	-3.2
COc1ccc(-n2cc3c(-c4cccc(Br)c4)nnc(C)c3n2)cc1	+	-17.2	14.8	4.8
O=C(Nc1ccc(F)cc1)C(c1ccccc1OC(F)(F)F)N1CCN(c2cccc(C(F)(F)F)n2)CC1 (stereo not given)	i	nt	0.7	nt
CC(C)N1CCCC(C)(C(=O)Nc2cccc(Oc3ccccc3)c2)C1 (stereo not given)	i	nt	-7.7	nt
CN1CCN(C2=CC3=CC(=C(C#N)C#N)CCC3CC2)CC1 (stereo not given)	+	-2.4	3.5	2.8
Cc1ccc(CN(CC(=O)NCc2ccc3c(c2)OCO3)C(=O)c2csnn2)cc1	+	nt	-0.2	-8.1
COC(=O)[C@H]1[C@H](CCc2ccccc2)NC(=O)N(Cc2ccccc2)[C@@H]1C	i	nt	-26.8	-0.1
CC(C)[C@H](NC(=O)[C@@H]1Cc2c([nH]c3ccccc23)C2c3ccccc3C(=O)N21)C(=O)N1CCC[C@H]1C(=O)O (stereo not given in full)	i	nt	-4.8	nt
CCn1cc(C(=O)NCC(OC)OC)c(=O)c2cc(S(=O)(=O)N3CCC(C)CC3)ccc21	+	nt	-2.0	-20.7
O=C1/C(=C\c2ccc(Cl)cc2)CCC1CNc1ccc(Cl)cc1 (stereo not given)	+	nt	0.3	2.3
FC(F)(F)c1cc(C(F)(F)F)n2nc(-c3sccc3-n3cccc3)cc2n1	+	10.0	0.1	-2.4
Cc1cc(C)cc(NC(=O)N2CCC(NC(=O)c3ccco3)CC2)c1	?	nt	-3.6	-3.8
CCc1nc2ccc(C(=O)Nc3cc(-c4ccccc4)ccc3OC)cn2c1N(C)Cc1ccc(OC)cc1	i	nt	-3.1	nt
Cc1cccc(COCCN2CCN(S(=O)(=O)c3ccccc3)CCC2=O)c1	+	nt	-10.2	-1.9
CCc1cc2c(-c3ccccc3)cc(=O)oc2cc1OC(C)C(C)=O (stereo not given)	i	nt	8.0	1.7
CC1(C(=O)NS(=O)(=O)c2cccc(OC(F)F)c2)CCN1C(=O)C1CCCCC1 (stereo not given)	i	nt	-4.9	nt
CCOC(=O)[C@]12CCCC=C1N(Cc1ccc(Cl)cc1Cl)C(=O)[C@H](CC(=O)N1CCN(C(=O)C3CC3)CC1)C2	i	nt	0.2	nt
Cc1ccc([C@@]2(OC(=O)c3ccccc3)C(=O)N(C(=O)OC(C)(C)C)c3ccccc32)cc1	i	nt	-11.8	nt
Cc1ccc(NC(=O)[C@H](Cc2c[nH]c3ccccc23)NC(=O)[C@@H]2Cc3ccccc3CN2)c(C)c1	+	nt	6.6	-6.2
COc1cc(CNC(=O)c2cc(-c3cc(Cl)ccc3C)n[nH]2)cc(OC)c1	i	nt	-2.8	nt
O=C1NN(c2ccccc2)C(=O)/C1=C\c1cccn1-c1ccc(Cl)c([N+](=O)[O-])c1	+	-4.0	2.2	2.1
COc1cc(NC(=O)[C@@H](NC(=O)N2CCn3c2nc2ccccc23)C(C)C)cc(OC)c1	+	nt	2.0	3.4
CC(C)n1cnc2c(Nc3cccc(Cl)c3)nc(NCCCO)nc21	+	nt	0.9	12.0
Cc1ccc(O)c(C(=O)c2cc(C#N)c(=O)n(-c3c(C)n(C)n(-c4ccccc4)c3=O)c2)c1	+	0.8	-38.1	0.4

From PubChem
